Source: PubChem BioAssay (NCATS)
Results filed as inconclusive are left out. Calls of active or inactive are those of the source. Calls come from the whole dose curve; as a rule, active = well fitted curve in the direction sought with a large enough effect; inconclusive = small, poorly fitted or top-dose-only effect, or another doubt; inactive = no such curve, though single readings can be large; an effect the other way counts as inactive or inconclusive.

Key:
[1] = BET inhibitor-based combinations targeting novel dependencies in MECOM-rearranged (r) AML: SET-2 cell line (AID 2202231); settings: SET-2 AML cells viability, CellTiter-Glo luminescence, 48 h; viability: active compounds read low, concentration not given here; note: nearly all actives have a fitted effect of over 35% in size;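 for viability: plate controls were DMSO treated cells for no effect and wells without cells for full effect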
How it was run: (§1)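 AML cell lines seeded at 500 cells/well, treated with 11-point dose curves for 48 h. Viability by CellTiter-Glo luminescence, normalised to DMSO and empty wells; activity expressed as AUC and per-cell-line Z-transformed AUC.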

[2] = BET inhibitor-based combinations targeting novel dependencies in MECOM-rearranged (r) AML: OCI-AML3 cell line (AID 2202232); settings: Potency: OCI-AML3 viability; note: nearly all actives have a fitted effect of over 35% in size;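 for viability (% of control): series mostly up to about 46 µM; plate controls were DMSO vehicle wells for no effect and wells without cells for full effect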
How it was run: as §1

[3] = BET inhibitor-based combinations targeting novel dependencies in MECOM-rearranged (r) AML: MV-4-11 cell line (AID 2202233); note: nearly all actives have a fitted effect of over 45% in size;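 for viability, % of control: plate controls were DMSO for no effect and blank wells for full effect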
How it was run: (§2)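 Cells at 500/well were exposed for 48 hr to MIPE v5.0 drugs as 11-point dose curves. Viability was read by CellTiter-Glo luminescence and normalized to DMSO and empty-well controls. Activity was expressed as AUC and per-cell-line Z-AUC.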

[4] = BET inhibitor-based combinations targeting novel dependencies in MECOM-rearranged (r) AML: HNT-34 cell line (AID 2202234); note: nearly all actives have a fitted effect of over 35% in size;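 for viability (% of control): plate controls were vehicle wells for no effect and cell-free wells for full effect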
How it was run: as §2

[5] = BET inhibitor-based combinations targeting novel dependencies in MECOM-rearranged (r) AML: AML-191 cell line (AID 2202236; note: nearly all actives have a fitted effect of over 35% in size;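 for viability (% of control): plate controls were vehicle wells for no effect and wells without cells for full effect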)
How it was run: as §1

[6] = BET inhibitor-based combinations targeting novel dependencies in MECOM-rearranged (r) AML: UCSD-AML1 cell line (AID 2202235); note: nearly all actives have a fitted effect of over 40% in size;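 for viability (% of control): series mostly up to about 46 µM; plate controls were DMSO vehicle wells for no effect and blank wells for full effect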
How it was run: as §2

[7] = BET inhibitor-based combinations targeting novel dependencies in MECOM-rearranged (r) AML: AML-194 cell line (AID 2202237; note: nearly all actives have a fitted effect of over 40% in size;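 for viability (% of control): plate controls were vehicle wells for no effect and wells without cells for full effect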)
How it was run: as §1
Potency is the fitted concentration of half-maximal effect.

N#Cc1ccnc(N2C(=O)CC[C@H]2C(=O)N(c2cncc(F)c2)C(C(=O)NC2CC(F)(F)C2)c2ccccc2Cl)c1 (some centres not stated)
inactive: viability [1] 91.5% | Potency [2] | Potency [3] | Potency [4] | Potency [5]

Ac-PHSCN-NH2
inactive: viability [1] 109% | Potency [2] | Potency [3] | Potency [4] | Potency [6] | Potency [5] | Potency [7]

COc1cc([C@@H]2c3cc4c(cc3[C@@H](O[C@@H]3O[C@@H]5CO[C@@H](C)O[C@@H]5[C@H](O)[C@@H]3O)[C@H]3COC(=O)[C@H]23)OCO4)cc(OC)c1O
active: Potency [1] 5.25 µM | Potency [2] 0.934 µM | Potency [3] 0.166 µM | Potency [4] 1.48 µM | Potency [6] 0.833 µM | Potency [5] 1.32 µM | Potency [7] 2.09 µM

CC(c1cc2ccccc2s1)N(O)C(N)=O (configuration not stated)
inactive: viability [1] 106% | Potency [2] | Potency [3] | Potency [4] | Potency [6] | Potency [5] | Potency [7]

CN1CCC(c2c(O)cc(O)c3c(=O)cc(-c4ccccc4Cl)oc23)C1CO (configuration not stated)
active: Potency [1] 1.32 µM | Potency [2] 0.742 µM | Potency [3] 0.934 µM | Potency [4] 0.833 µM | Potency [6] 1.05 µM | Potency [5] 0.662 µM | Potency [7] 1.05 µM

COC(=O)/C=C/C(=O)OC
inactive: viability [1] 117% | Potency [2] | Potency [3] | Potency [4] | Potency [5] | Potency [7]

CN(C)c1ccc(C(=O)NCCCCCCC(=O)NO)cc1
active: Potency [1] 0.934 µM | Potency [2] 0.833 µM | Potency [3] 0.59 µM | Potency [4] 1.18 µM | Potency [5] 1.18 µM | Potency [7] 1.32 µM

CC1c2cccc(O)c2C(O)=C2C(=O)C3(O)C(O)=C(C(N)=O)C(=O)C(N(C)C)C3C(O)C21 (configuration not stated)
active: Potency [1] 26.3 µM | Potency [2] 26.3 µM | Potency [3] 26.3 µM
inactive: Potency [6]

CC(C)C[C@H](NC(=O)[C@H](Cc1ccccc1)NC(=O)OCc1ccccc1)C(=O)C=O
active: Potency [5] 26.3 µM
inactive: viability [1] 114% | Potency [2] | Potency [3] | Potency [4] | Potency [7]

Cn1cc(CNCC2CCN(c3ncc(C(=O)NO)cn3)CC2)c2ccccc21
active: Potency [1] 0.148 µM | Potency [2] 0.118 µM | Potency [3] 0.0833 µM | Potency [4] 0.118 µM | Potency [5] 0.148 µM | Potency [7] 0.332 µM

CCN1CCN(Cc2ccc(-c3cc4c(N[C@H](C)c5ccccc5)ncnc4[nH]3)cc2)CC1
active: Potency [1] 23.5 µM | Potency [2] 20.9 µM | Potency [3] 2.63 µM | Potency [4] 2.63 µM | Potency [5] 18.6 µM | Potency [7] 26.3 µM

O=c1cc(O)c(Cl)c[nH]1
inactive: viability [1] 115% | Potency [2] | Potency [3] | Potency [4] | Potency [5] | Potency [7]

O=C(/C=C/c1ccc(/C=C/C(=O)Nc2ccc(C3=NCCN3)cc2)cc1)Nc1ccc(C2=NCCN2)cc1
inactive: viability [1] 113% | viability (% of control) [2] 117% [at 5.12 µM] | viability, % of control [3] 112% [at 5.12 µM] | viability (% of control) [4] 109% [at 5.12 µM] | viability (% of control) [5] 109% [at 5.12 µM] | viability (% of control) [7] 108% [at 5.12 µM]

Cc1c(F)cccc1NC(=O)Nc1ccc(Cl)c(S(=O)(=O)[C@H]2CCCNC2)c1O
inactive: viability [1] 112% | Potency [2] | Potency [3] | Potency [4] | Potency [5] | Potency [7]

CC(C)Cc1ccc([C@@H](C)C(=O)NS(C)(=O)=O)cc1
inactive: viability [1] 112% | Potency [2] | Potency [3] | Potency [4] | Potency [5] | Potency [7]

CN1CCN(c2ccc3nc(-c4c(N)c5c(F)cccc5[nH]c4=O)[nH]c3c2)CC1
active: Potency [1] 4.17 µM | Potency [2] 4.68 µM | Potency [3] 0.059 µM | Potency [4] 0.833 µM | Potency [5] 1.86 µM | Potency [7] 1.86 µM

CCC1=C[C@@H]2CN(C1)Cc1c([nH]c3ccccc13)[C@@](C(=O)OC)(c1cc3c(cc1OC)N(C)[C@H]1[C@@](O)(C(=O)OC)[C@H](OC(C)=O)[C@]4(CC)C=CCN5CC[C@]31[C@@H]54)C2
active: Potency [1] 7.23 µM | Potency [2] 0.257 µM | Potency [3] 0.323 µM | Potency [4] 0.229 µM | Potency [5] 0.645 µM | Potency [7] 0.645 µM

Cc1cc(-c2cnn3c(NCC4CC(C)(O)C4)cc(Oc4cccnc4)nc23)ccc1C(=O)NC1CC1 (configuration not stated)
active: Potency [1] 1.18 µM | Potency [2] 0.263 µM | Potency [3] 0.332 µM | Potency [4] 0.934 µM | Potency [7] 1.05 µM

Cc1ccc(NS(=O)(=O)c2cccc(C#N)c2)c2[nH]cc(C#N)c12
active: Potency [1] 14.8 µM | Potency [2] 1.18 µM | Potency [3] 0.296 µM | Potency [6] 0.833 µM
